# Screening results: PubChem, National Center for Advancing Translational Sciences (NCATS)
# Shown are actives, neighbours in structure and some others; about 14% of the full set was active somewhere.
# Sm TGR block – blocks Schistosoma mansoni thioredoxin glutathione reductase; Q962Y6; purified TGR, DTNB reduction, TNB absorbance 405 nm; Potency, µM (highest dose often 114 µM), for inactives: top-dose activity change, negative = inhibition, usual class: inhibitors; 360,000 compounds, 3% hits; further: potency means the concentration at half of the fitted maximal effect; nearly all actives have a fitted effect of over 60% in size
#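 Kinetic colorimetric format: TGR-catalysed, NADPH-driven DTNB reduction monitored via TNB absorbance. Enzyme dispensed at 20 nM; compound exposure 15 min at room temperature before reaction start.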
# HCMV inh – blocks human cytomegalovirus replication. HFF cells, HCMV-luciferase reporter, 72 h; active compounds read low. activity change, negative = inhibition, % at 57.5 µM. 410,000 compounds, 4.5% hits; in the data active means activity change below about -60%; inconclusive means no clear call, values can overlap the other calls; inactive means above about -39%
#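 Compounds were evaluated in HFFs infected with an HCMV luciferase reporter virus (MOI 1 PFU/cell). Luciferase in lysates collected 72 h post infection served as the replication measure.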
# FBPA Giardia inh – blocks Giardia fructose-bisphosphate aldolase activity | A8B2U2 | purified Giardia FBPA | Potency, µM (doses to about 59.6 µM), for inactives: at the top dose activity, negative = inhibition, most hits filed as inhibitors | 290,000 compounds, 0.71% hits | AID 2451; further: potency means the concentration at half of the fitted maximal effect; nearly all actives have a fitted effect of over 55% in size
# Target sequence (A8B2U2 whole entry, looked up): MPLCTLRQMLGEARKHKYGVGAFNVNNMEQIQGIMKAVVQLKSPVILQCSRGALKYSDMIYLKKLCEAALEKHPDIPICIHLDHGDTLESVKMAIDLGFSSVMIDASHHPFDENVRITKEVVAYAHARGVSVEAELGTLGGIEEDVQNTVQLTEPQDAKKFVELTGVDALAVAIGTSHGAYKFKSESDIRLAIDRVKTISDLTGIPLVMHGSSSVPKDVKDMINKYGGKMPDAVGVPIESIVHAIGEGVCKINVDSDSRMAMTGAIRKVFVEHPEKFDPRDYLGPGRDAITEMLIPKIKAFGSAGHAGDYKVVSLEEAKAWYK
#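 40 nM FBPA preincubated 10 min at RT with compound (up to 57.5 uM final), then substrate plus GAPDH/TPI/NAD/arsenate coupling and diaphorase/resazurin added. Fluorescence read after 20 min at RT, 525/598 nm.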
# Pf growth 48h – P. falciparum growth inhibition at 48 hours (one generation); P. falciparum luciferase growth in erythrocytes, 48 h; Potency, µM (top dose mostly 28.7 µM), for inactives: at the top dose activity change, negative = inhibition, usual class: inhibitors; 310,000 compounds, 5.9% hits; AID 504832; further: potency means the concentration at half of the fitted maximal effect
#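 Read-out is firefly luciferase luminescence from an integrated reporter in P. falciparum, so falling signal marks reduced parasite growth. Infected erythrocytes were at 2% hematocrit and 0.1% parasitemia (final) in Albumax-supplemented RPMI 1640.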
# Pf growth 96h – P. falciparum growth inhibition at 96 hour, primary screen for plastid delayed-death inhibitors; Potency, µM (titrated, usually from 28.7 µM), inactives show at the top dose activity change, negative = inhibition, usual class: inhibitors; 320,000 compounds, 6.9% hits; P. falciparum luciferase reporter growth, 96 h; further: potency means the concentration at half of the fitted maximal effect
#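 P. falciparum expressing integrated firefly luciferase grown in erythrocytes (2% hematocrit, 0.05% parasitemia final) with compounds for 96 hours at 37 C, 5% CO2. Growth inhibition read as loss of luminescence after adding luciferase detection reagent.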
# Active calls of the source: *; ? = inconclusive; . = no result shown; [ ] = dose if it differs, or a comment. Unless noted, the call rests on the fitted dose curve; in most records, active means well fitted curve in the direction sought with a large enough effect; inconclusive means small, poorly fitted or top-dose-only effect, or another doubt; inactive means no such curve, though single readings can be large; an effect the other way counts as inactive or inconclusive. On the % scale 0 is the no-effect control and ±100 the full control effect.
SMILES,Sm TGR block,HCMV inh,FBPA Giardia inh,Pf growth 48h,Pf growth 96h
CN(C)C(=O)c1ccc(-c2ccc3ncnc(N4CCNCC4)c3c2)cc1,.,.,6%,.,.
CN1CCN(C(=O)c2cccc(-c3cccc4nccn34)c2)CC1,.,-3,.,.,.
COc1ccccc1C(=O)Nc1ccnn1C1CCN(C(=O)c2ccoc2C)CC1,-19%,-63*,1%,15%,?
COCCCNC(=O)N1CCN(c2nnc(C)c3c(C)n(-c4ccc(Cl)cc4)nc23)CC1,4%,2,.,.,.
N#CCCCSc1nnnn1-c1cc(C(F)(F)F)cc(C(F)(F)F)c1,.,.,1%,.,.
CCC(NC(=O)c1ccccc1NC(=O)c1ccco1)C(=O)NC1CCCCC1 (centres undefined),1%,-17,3%,?,?
CC(=O)Nc1cccc2c1Cc1ccccc1-2,-21%,.,-5%,60%,32%
COc1ccc(CCNC(=O)c2cc3c(=O)n4ccccc4nc3n(C3CCCCC3)c2=N)cc1OC,-7%,6,.,?,10µM*
COc1ccc(NC(=O)N(C)[C@H]2C[C@H]3c4[nH]c5ccc(-c6ccc(OC)cc6)cc5c4CCN3C(=O)[C@H]2[C@H](C)O)cc1,.,-68*,.,.,.
Cc1cc(=O)oc(C)c1C(=O)NNC(=O)C1(C)CC1Br (centres undefined),2%,-40,7%,41%,32%
CCN1C(=O)[C@H]2[C@@H](c3ccc(-c4ccc(F)cc4)c(OC)c3)N3CCCC[C@@]3(C(=O)OC)[C@H]2C1=O,.,-9,.,.,.
N#CC12CCCCC1CC1CCCCC1(C#N)N2CCO (centres undefined),5%,-2,?,6%,63%[5.75 µM]
CC1CC=CC2C1C(=O)N(Cc1ccccc1)C2c1ccc(C(F)(F)F)cc1 (centres undefined),.,.,-4%,.,.
O=C1C2C(c3ccccc3)C=CC(c3ccccc3)C2C(=O)N1c1ccncc1 (centres undefined),-17%,-19,1%,-9%,14%
COc1ccc(OCC(=O)Nc2ccc3c(c2)N(C)C(=O)c2ccccc2S3)cc1,3%,-10,.,.,.
O=C(Nc1cccc(Cl)c1)c1cccc(Oc2ccc([N+](=O)[O-])cc2Cl)c1,-8%,-89*,-11%,?,?
COc1ccc(-c2csc3ncnc(N4CCN(c5cccc(Cl)c5)CC4)c23)cc1,1%,.,.,?,7.4µM*
COc1ccc(Nc2cc(C)c3ccccc3n2)cc1,8%,57,-25%,6%,-17%
CCOc1ccc(NC(=O)CN(C)C(=O)c2c(C)nn(-c3ccccc3)c2Cl)cc1OCC,6%,-10,.,-12%,-11%
NS(=O)(=O)c1ccc(CNS(=O)(=O)c2cccc3nonc23)cc1,-24%,13,-2%,6%,44%
CC(C)Sc1ncc(Cl)c(C(=O)Nc2ccc(S(=O)(=O)N(C)c3ccccc3)cc2)n1,-10%,-6,.,.,.
O=C1COc2ccc(S(=O)(=O)N3CCN(c4cccc(Cl)c4)CC3)cc2N1,1%,13,.,13%,13µM*
COC(=O)CCCCCN1C(=O)NC(CC2CC2)C(C(=O)OCc2ccccc2)=C1C (centres undefined),.,.,-1%,.,.
CCOc1ccc(C(=O)Nc2ccc3nc(N(CC)CC)cc(C)c3c2)cc1,4%,-86*,.,.,.
Cc1ccc(Cl)cc1N1C(=O)CC(Sc2ncccn2)C1=O (centres undefined),25µM*,7,0%,-8%,0%
SMILES,Sm TGR block,HCMV inh,FBPA Giardia inh,Pf growth 48h,Pf growth 96h
COc1ccc(C(=O)CCNc2ccc3c(c2)OCCO3)cc1,14µM*,47,3%,5%,-4%
COc1ccc(C)cc1NC(=O)c1ccccc1NS(=O)(=O)c1ccc(Cl)s1,.,-61*,23%,?,?
COc1ccc(NC(=O)CSc2nnc(-c3ccncc3)n2-c2ccccc2)cc1,4%,-1,.,.,.
CC(C)(C)NC(=O)C(c1ccco1)N(Cc1ccc2c(c1)OCO2)C(=O)c1snc(C(N)=O)c1N (centres undefined),0%,-20,3%,-21%,9.3µM*
CN(Cc1ccccc1)C(C(=O)NC1CCCCC1)c1ccc(Cl)cc1 (centres undefined),8%,-1,.,.,.
O=C(NCc1ccccc1)C(=O)NCC(c1ccco1)S(=O)(=O)c1ccccc1 (centres undefined),?,31,.,.,.
NC(=S)N/N=C/c1ccc2cccc(OCc3ccccc3)c2n1,29%,-68*,-8%,15µM*,?
Cc1noc(C)c1-c1ccc2ncnc(NCCN3CCOCC3)c2c1,.,.,1%,.,.
CCCc1cc(N2CCOCC2)n2ncc(-c3ccccc3)c2n1,1%,-62*,4%,29%,38%
CCOc1ccc(N(CC(=O)NCCSCc2ccco2)S(=O)(=O)c2ccc(C)cc2)cc1,?,-12,.,?,8.3µM*
COc1ccc(-n2ncc(C(C)NS(=O)(=O)c3ccc(C)s3)c2C)cc1 (centres undefined),4%,-21,.,7%,8.3µM*
Cc1ccc(CNC(=O)C(=O)NCC(c2ccco2)S(=O)(=O)c2ccccc2)cc1 (centres undefined),-12%,?,.,.,.
COc1cccc(-c2cc(=O)c3ccc(OC)cc3o2)c1,.,.,4%,.,.
CC(=O)c1ccc(NC(=O)C[n+]2ccccc2)cc1,3%,13,17%,-8%,?
CCc1c(C(=O)Nc2ccc(OC)c(Cl)c2)[nH]c(C)c1C(C)=O,0%,58,-4%,12µM*,-6%
CC(=O)NNc1cc(N2CCOCC2)nc(N2CCOCC2)n1,0%,23,-26%,0%,?
Cc1ccc([C@H]2C[C@H](O)[C@@H](n3cc(-c4ccc(F)cc4)nn3)CN2C(=O)C2CCCCC2)cc1,.,-21,.,.,.
Cc1ccc(S(=O)(=O)NC(=O)c2cc(C)n(-c3ccc(N(C)C)cc3)c2C)cc1,-2%,0,24%,?,3.7µM*
COc1ccccc1OCC(=O)NNC(=O)Nc1ccc(Cl)cc1,11%,-64*,1%,-5%,-28%[5.75 µM]
O=C(Nc1ccc(OC(F)F)cc1)Nc1cccc(C(F)(F)F)c1,12%,-80*,-9%,.,5.2µM*
COc1cc(C(=O)Nc2ccc3nc4n(c(=O)c3c2)CCCCC4)cc(OC)c1OC,-13%,9,.,-8%,2.6µM*
COc1ccc(NC(=O)C(Sc2nnc3ccccn23)c2ccccc2)cc1Cl (centres undefined),-3%,-31,11%,-22%,?
